# Test results: PubChem BioAssay AID1159580 (chemical genetic matrix, 2015)
# Hit rate of the full screen: of about 5,500 compounds, about 2,000 (36%) were called active. Inconclusive results (about 18%) are left out. Some of the results follow. A number with no mark means an inactive call. Rule as the data show it: active = normalized growth mostly below about 0.91 (no sharp cut-off); inconclusive = no clear call, values can overlap the other calls; inactive = mostly above about 0.92.
# Test: chemical genetic growth profiling, strain panel (AID 1159580);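 also: tested at 20 µM; growth read once vehicle control cultures reached saturation at 30 °C; 1 = growth at the plate median or of vehicle wells; lower values mean less growth of the strain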
# Conditions: S. cerevisiae deletion strains, growth OD
compound,measurement,setting,value
CN(C/C=C/C#CC(C)(C)C)Cc1cccc2ccccc12,normalized growth,"locus YAL021C, strain ccr4, hits give low values",0.121 (active)
same,normalized growth,"locus YAL026C, strain drs2, hits give low values",0.0882 (active)
same,normalized growth,"locus YAL030W, strain snc1, hits give low values",0.334 (active)
same,normalized growth,"locus YBL061C, strain skt5, hits give low values",0.256 (active)
same,normalized growth,"locus YBR009C, strain hhf1, hits give low values",0.293 (active)
same,normalized growth,"locus YBR023C, strain chs3, hits give low values",0.254 (active)
same,normalized growth,"locus YBR171W, strain sec66, hits give low values",0.793 (active)
same,normalized growth,"locus YBR231C, strain swc5, hits give low values",0.423 (active)
same,normalized growth,"locus YBR279W, strain paf1, hits give low values",0.376 (active)
same,normalized growth,"locus YCL011C, strain gbp2, hits give low values",0.228 (active)
same,normalized growth,"locus YCL016C, strain dcc1, hits give low values",0.334 (active)
same,normalized growth,"locus YCL061C, strain MRC1, hits give low values",0.478 (active)
same,normalized growth,"locus YCL069W, strain vba3, hits give low values",0.283 (active)
same,normalized growth,"locus YCR088W, strain abp1, hits give low values",0.498 (active)
same,normalized growth,"locus YDL005C, strain med2, hits give low values",0.246 (active)
same,normalized growth,"locus YDL040C, strain nat1, hits give low values",0.528 (active)
same,normalized growth,"locus YDR001C, strain nth1, hits give low values",0.573 (active)
same,normalized growth,"locus YDR069C, strain doa4, hits give low values",0.567 (active)
same,normalized growth,"locus YDR137W, strain rgp1, hits give low values",0.492 (active)
same,normalized growth,"locus YDR159W, strain sac3, hits give low values",0.512 (active)
same,normalized growth,"locus YDR195W, strain ref2",1.34 [resistant] (active)
same,normalized growth,"locus YDR297W, strain sur2, hits give low values",0.398 (active)
same,normalized growth,"locus YDR334W, strain swr1, hits give low values",0.492 (active)
same,normalized growth,"locus YDR335W, strain msn5, hits give low values",0.219 (active)
same,normalized growth,"locus YDR392W, strain spt3, hits give low values",0.163 (active)
same,normalized growth,"locus YEL003W, strain gim4, hits give low values",0.311 (active)
same,normalized growth,"locus YEL037C, strain rad23, hits give low values",0.372 (active)
same,normalized growth,"locus YEL061C, strain CIN8 (second series), hits give low values",0.444 (active)
same,normalized growth,"locus YER015W, strain faa2, hits give low values",0.384 (active)
same,normalized growth,"locus YER016W, strain bim1, hits give low values",0.484 (active)
same,normalized growth,"locus YER111C, strain swi4, hits give low values",0.417 (active)
same,normalized growth,"locus YER155C, strain BEM2 (second series), hits give low values",0.469 (active)
same,normalized growth,"locus YFR010W, strain ubp6, hits give low values",0.457 (active)
same,normalized growth,"locus YGL167C, strain pmr1, hits give low values",0.909 (active)
same,normalized growth,"locus YGL173C, strain kem1, hits give low values",0.488 (active)
same,normalized growth,"locus YGL227W, strain vid30, hits give low values",0.536 (active)
same,normalized growth,"locus YGL240W, strain doc1, hits give low values",0.459 (active)
same,normalized growth,"locus YGL253W, strain hxk2, hits give low values",0.208 (active)
same,normalized growth,"locus YHR013C, strain ard1, hits give low values",0.241 (active)
same,normalized growth,"locus YHR027C, strain rpn1, hits give low values",0.442 (active)
same,normalized growth,"locus YHR030C, strain SLT2, hits give low values",0.471 (active)
same,normalized growth,"locus YHR079C, strain IRE1, hits give low values",0.792 (active)
same,normalized growth,"locus YHR142W, strain chs7, hits give low values",0.174 (active)
same,normalized growth,"locus YJL092W, strain hpr5, hits give low values",0.468 (active)
same,normalized growth,"locus YJL095W, strain BCK1 (second series), hits give low values",0.0681 (active)
same,normalized growth,"locus YJL095W, strain BCK1, hits give low values",0.472 (active)
same,normalized growth,"locus YJL115W, strain asf1, hits give low values",0.664 (active)
same,normalized growth,"locus YJL129C, strain trk1, hits give low values",0.351 (active)
same,normalized growth,"locus YJL154C, strain vps35, hits give low values",0.649 (active)
same,normalized growth,"locus YJL164C, strain tpk1, hits give low values",0.215 (active)
same,normalized growth,"locus YJL166W, strain qcr8, hits give low values",0.266 (active)
same,normalized growth,"locus YJL187C, strain SWE1, hits give low values",0.272 (active)
same,normalized growth,"locus YJR066W, strain TOR1, hits give low values",0.683 (active)
same,normalized growth,"locus YKL160W, strain elf1, hits give low values",0.296 (active)
same,normalized growth,"locus YKR026C, strain gcn3, hits give low values",0.452 (active)
same,normalized growth,"locus YKR091W, strain srl3, hits give low values",0.626 (active)
same,normalized growth,"locus YLL001W, strain dnm1, hits give low values",0.37 (active)
same,normalized growth,"locus YLL026W, hits give low values",0.283 (active)
same,normalized growth,"locus YLL041C, strain sdh2, hits give low values",0.462 (active)
same,normalized growth,"locus YLR027C, strain aat2, hits give low values",0.225 (active)
same,normalized growth,"locus YLR113W, strain HOG1, hits give low values",0.807 (active)
same,normalized growth,"locus YLR221C, strain rsa3, hits give low values",0.25 (active)
same,normalized growth,"locus YLR258W, strain gsy2, hits give low values",0.285 (active)
same,normalized growth,"locus YLR262C, strain YPT6 (second series), hits give low values",0.397 (active)
same,normalized growth,"locus YLR320W, strain mms22, hits give low values",0.189 (active)
same,normalized growth,"locus YLR342W, strain FKS1, hits give low values",0.513 (active)
same,normalized growth,"locus YLR357W, strain rsc2, hits give low values",1.11
same,normalized growth,"locus YLR370C, strain arc18, hits give low values",0.405 (active)
same,normalized growth,"locus YLR384C, strain iki3, hits give low values",0.635 (active)
same,normalized growth,"locus YML120C, strain ndi1, hits give low values",0.325 (active)
same,normalized growth,"locus YMR058W, strain fet3, hits give low values",0.281 (active)
same,normalized growth,"locus YMR125W, strain sto1, hits give low values",0.533 (active)
same,normalized growth,"locus YMR129W, hits give low values",0.361 (active)
same,normalized growth,"locus YMR205C, strain PFK2, hits give low values",0.532 (active)
same,normalized growth,"locus YMR231W, strain pep5, hits give low values",0.188 (active)
same,normalized growth,"locus YNL071W, strain lat1, hits give low values",0.209 (active)
same,normalized growth,"locus YNL183C, strain NPR1, hits give low values",0.808 (active)
same,normalized growth,"locus YNL209W, strain ssb2, hits give low values",0.395 (active)
same,normalized growth,"locus YNL248C, strain rpa49, hits give low values",0.378 (active)
same,normalized growth,"locus YNL322C, strain KRE1 (second series), hits give low values",0.506 (active)
same,normalized growth,"locus YNR049C, strain mso1, hits give low values",0.562 (active)
same,normalized growth,"locus YOR001W, strain rrp6, hits give low values",0.26 (active)
same,normalized growth,"locus YOR070C, strain gyp1, hits give low values",0.166 (active)
same,normalized growth,"locus YOR080W, strain dia2, hits give low values",0.516 (active)
same,normalized growth,"locus YOR083W, strain WHI5, hits give low values",0.369 (active)
same,normalized growth,"locus YOR106W, strain vam3, hits give low values",0.187 (active)
same,normalized growth,"locus YOR231W, strain MKK1, hits give low values",0.769 (active)
same,normalized growth,"locus YOR265W, strain rbl2, hits give low values",0.432 (active)
same,normalized growth,"locus YOR270C, strain vph1, hits give low values",0.192 (active)
same,normalized growth,"locus YOR290C, strain snf2, hits give low values",0.305 (active)
same,normalized growth,"locus YPL051W, strain arl3, hits give low values",0.199 (active)
same,normalized growth,"locus YPL078C, strain atp4, hits give low values",0.373 (active)
same,normalized growth,"locus YPL106C, strain sse1, hits give low values",0.444 (active)
same,normalized growth,"locus YPL240C, strain hsp82, hits give low values",0.334 (active)
same,normalized growth,"locus YPL256C, strain CLN2, hits give low values",0.81 (active)
